Test systems include T-47D breast; BT-549 breast; MDA-MB-435 melanoma; SW-620 colon; MCF7 breast; HCT-116 colon; HCC-2998 colon; KM12 colon.
What all share (assay): NCI-60 one-dose screen, 48 h (100 = growth as untreated, 0 = no growth, -100 = all killed)
What all share (settings): 10 µM unless noted

About 83,000 compounds went through this panel and 20% of them were active in at least one assay; those are over-represented in the sample as a whole.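 Negative percent growth values reflect cell death: -40 means 40% of the cells present at the start died, and -100 means all died.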 A number with no mark means an inactive call. Calls of active or inactive are those of the source. The calls were made as follows: active = growth percent below 10; inactive = the rest.

Consider `CN1CCN(c2c(F)cc(NC3=C(Cl)C(=O)c4ncccc4C3=O)cc2F)CC1`, for which the growth with T-47D breast is 16.1%; in the assay on BT-549 breast it was 106%; in the assay with MDA-MB-435 melanoma it was 21%; in the assay on SW-620 colon, -68.4% (active); with MCF7 breast, -58.3% (active); with HCT-116 colon it was -11.3% (active). The results for the growth in the assay with HCC-2998 colon and with KM12 colon were 108% and 105%, respectively.
`COc1cc(OC)c(/C=C/C(=O)c2ccc(Nc3ncnc4ccccc34)cc2)c(OC)c1`: the growth with T-47D breast is 36.2%; with BT-549 breast, -29.3% (active); with MDA-MB-435 melanoma it was -79.1% (active); with SW-620 colon, -66.8% (active); with MCF7 breast, 0.53% (active); with HCT-116 colon, -33.7% (active). For the same compound, the growth is 38.3% in the assay on HCC-2998 colon and 6.21% (active) in the assay on KM12 colon.
For `Fc1cc(C2=NNC(c3ccc[nH]3)C2)ccc1-n1ccc(C(F)(F)F)n1` (stereo not drawn), the growth in the assay on T-47D breast was 76.7%; in the assay on BT-549 breast, 92.3%; with MDA-MB-435 melanoma it was 98.7%; in the assay with SW-620 colon, 98.8%; with MCF7 breast, 83.3%; in the assay on HCT-116 colon it was 98.7%. Besides, the growth is 104% with HCC-2998 colon and 65.6% with KM12 colon.
On to `O=c1[nH]nc(-c2ccc(Cl)cc2)cc1Cc1cccc([N+](=O)[O-])c1`, for which the growth is 85.2% in the assay on T-47D breast; 133% in the assay with BT-549 breast; 112% with MDA-MB-435 melanoma; 101% with SW-620 colon; 84.8% in the assay on MCF7 breast; 100% in the assay with HCT-116 colon. Moreover, the growth is 130% in the assay on HCC-2998 colon and 93.3% with KM12 colon.
With `[2H]C1([2H])NC([2H])([2H])C([2H])([2H])N(c2ccc(Nc3ncc4cc(C(=O)N(C)C)n(C5CCCC5)c4n3)nc2)C1([2H])[2H]`, the growth is 68% with T-47D breast; 92.9% in the assay with BT-549 breast; 68.7% with MDA-MB-435 melanoma; 42.2% in the assay on SW-620 colon; 45% in the assay on MCF7 breast; 55.3% with HCT-116 colon. Further, the growth with HCC-2998 colon is 89.9%; in the assay on KM12 colon, 54.5%.
On to `Cc1n[nH]c(C)c1-c1c(C)n[nH]c1C`, for which the growth with T-47D breast is 18.7%; in the assay on BT-549 breast, 2.96% (active); in the assay on MDA-MB-435 melanoma it was -35.9% (active); in the assay with SW-620 colon, -26.1% (active); in the assay on MCF7 breast it was 10.3%; in the assay on HCT-116 colon, -44.1% (active). For the same compound, the values for the growth in the assay with HCC-2998 colon and with KM12 colon were 4.99% (active) and -19.3% (active), respectively.
As to `Cc1cccc(Oc2ccc(Nc3ncnc4ccc(NC(=O)CNCCO)cc34)cc2Cl)c1`, the growth is 35.7% in the assay on T-47D breast; 73.4% with BT-549 breast; 55.7% in the assay on MDA-MB-435 melanoma; 77.9% in the assay on SW-620 colon; 47.1% in the assay with MCF7 breast; 37.2% in the assay with HCT-116 colon. For the same compound, the growth is 66.8% with HCC-2998 colon and 76.8% in the assay on KM12 colon.
For the compound `CN(C)C(=O)OCc1nc2c(N3CCOCC3)nc(-c3ccccc3)nc2n1C`, the growth is -50.3% (active) in the assay on T-47D breast; -31.1% (active) with BT-549 breast; -89.1% (active) in the assay on MDA-MB-435 melanoma; -77.7% (active) with SW-620 colon; -60% (active) in the assay on MCF7 breast; -56.6% (active) in the assay on HCT-116 colon. For the same compound, the figures for the growth in the assay on HCC-2998 colon and in the assay on KM12 colon were -78.3% (active) and -65.6% (active), respectively.
`COc1cc2nc(-c3ccc(C#N)cc3)[nH]c(=O)c2cc1OC`: the growth in the assay on T-47D breast was 112%; in the assay on BT-549 breast it was 293%; in the assay with MDA-MB-435 melanoma, 103%; in the assay on SW-620 colon it was 110%; in the assay with MCF7 breast, 100%; with HCT-116 colon it was 94.3%. Further, the growth in the assay on HCC-2998 colon is 83.1%; in the assay on KM12 colon, 111%.
For `Clc1ccc(C2CC(c3cccc(Nc4ccncc4)c3)=NN2c2ccccc2)cc1` (stereo not drawn), the growth in the assay on T-47D breast was 58.6%; in the assay on BT-549 breast, -75.9% (active); in the assay with MDA-MB-435 melanoma, -46.1% (active); in the assay with SW-620 colon, -79.8% (active); in the assay with MCF7 breast, 4.93% (active); in the assay on HCT-116 colon, -79.6% (active). Also, the growth in the assay with HCC-2998 colon was -31.5% (active); in the assay with KM12 colon it was -7.31% (active).
Take `COC(=O)C1NC(=S)N(c2ccc(Cl)cc2)C1/C=C/c1ccccc1` (stereo not drawn): the growth with T-47D breast was 88.2%; in the assay with BT-549 breast, 93.8%; in the assay with MDA-MB-435 melanoma, 85.5%; in the assay on SW-620 colon, 108%; with MCF7 breast it was 101%; in the assay on HCT-116 colon, 95.6%. In addition, the growth in the assay with HCC-2998 colon was 93.2%; in the assay on KM12 colon it was 96%.
As for `C/C(=C(/c1ccccc1)c1ccc(OCC(O)CN2CCOCC2)cc1)c1ccccc1` (stereo not drawn), the growth is 60.3% in the assay on T-47D breast; 93.3% in the assay with BT-549 breast; 90.7% with MDA-MB-435 melanoma; 88.6% with SW-620 colon; 84.2% in the assay with MCF7 breast; 46.3% with HCT-116 colon. Further, the growth is 102% in the assay on HCC-2998 colon and 63.6% in the assay on KM12 colon.
Take `Cn1c(COC(=O)N2CCCCC2)nc2c(N3CCOCC3)nc(-c3ccccc3)nc21`: the growth in the assay on T-47D breast is -38.4% (active); in the assay on BT-549 breast, -37.7% (active); with MDA-MB-435 melanoma, -81.9% (active); with SW-620 colon, -69.1% (active); with MCF7 breast, -65.3% (active); with HCT-116 colon it was -59.3% (active). Besides, the results for the growth with HCC-2998 colon and in the assay with KM12 colon were -76.4% (active) and -73.8% (active), respectively.
On to `COc1ccc(-c2nc(N/N=C/c3ccco3)nc(N3CCOCC3)c2C#N)cc1`, for which the growth in the assay on T-47D breast is 54.2%; in the assay with BT-549 breast, 78.5%; with MDA-MB-435 melanoma, 91.7%; in the assay with SW-620 colon it was 89.8%; with MCF7 breast, 35.2%; in the assay on HCT-116 colon, 89.1%. Further, the figures for the growth in the assay with HCC-2998 colon and in the assay with KM12 colon were 92.2% and 86.7%, respectively.
Turning to `CC1(C)CN(c2cnc(C(=O)Nc3cc(F)cc4cccnc34)cn2)CCN1`, the growth is 44.3% in the assay with T-47D breast; 90.2% in the assay with BT-549 breast; 85.9% with MDA-MB-435 melanoma; 35.1% in the assay with SW-620 colon; 9.21% (active) with MCF7 breast; 11.4% in the assay on HCT-116 colon. Further, the growth with HCC-2998 colon was 92.2%; with KM12 colon, 91.7%.
As to `COc1ccc(/C=C2\COc3ccc(-c4ccccc4)cc3C2=O)cc1O`, the growth in the assay on T-47D breast was 6.79% (active); in the assay on BT-549 breast, 2.18% (active); with MDA-MB-435 melanoma it was 5.12% (active); in the assay on SW-620 colon, 6.95% (active); in the assay on MCF7 breast it was 0.878% (active); in the assay on HCT-116 colon, -5.06% (active). For the same compound, the growth is 43.1% in the assay on HCC-2998 colon and 2.07% (active) in the assay on KM12 colon.

(Values after PubChem BioAssay (NCI).)
